Screening data: PubChem, several laboratories
A selection: hits, their analogues and other compounds. The true share with any hit is near 1.4%.
BJeLR viability: BJeLR cell viability loss. BJeLR (HRASV12) viability, CellTiter-Glo ATP luminescence, 48 h. inhibition, % (concentration not given with the values). hit rate 0.17% among 300,000. AID 1554; in the data active means inhibition above about 50%
CCHF vOTU inh-1: blocks the CCHF virus ovarian tumor domain protease | hit rate 0.55% among 370,000 | CCHFV vOTU protease, Pep-AMC fluorescence | inhibition, % at 11.5 µM; further: 0% = vehicle wells with enzyme and 100% = no enzyme wells
3CLpro inhibitor: SARS-CoV 3CLpro protease inhibition; hit rate 0.14% among 290,000; inhibition, % at 6 µM; P0C6X7; recombinant SARS-CoV 3CLpro, quenched FRET peptide cleavage; in the data active means inhibition above about 12%
VHR inh abs: DUSP3 (human) phosphatase inhibition. hit rate 0.52% among 290,000. P51452. recombinant VHR phosphatase, pNPP absorbance. inhibition, % at 13.3 µM; in the data active means inhibition above about 50%
Target sequence (P51452 whole entry, looked up): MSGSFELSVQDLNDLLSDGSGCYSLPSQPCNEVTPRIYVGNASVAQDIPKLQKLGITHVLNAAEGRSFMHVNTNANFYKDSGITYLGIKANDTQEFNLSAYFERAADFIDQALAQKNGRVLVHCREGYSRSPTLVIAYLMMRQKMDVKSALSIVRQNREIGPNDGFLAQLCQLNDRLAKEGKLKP
MazEF act: MazEF (E. coli) toxin RNase activation; P0AE70; FAM/BHQ RNA-DNA oligo cleavage fluorescence, 5 h; activation, % at 20 µM; hit rate 0.32% among 350,000; in the data active means activation above about 50%
Target sequence (P0AE70 whole entry, looked up): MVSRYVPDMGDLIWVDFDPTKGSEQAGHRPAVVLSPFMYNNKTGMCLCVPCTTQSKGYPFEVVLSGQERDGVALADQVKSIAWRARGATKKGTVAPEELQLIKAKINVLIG
CCHF vOTU inh-2: confirmation of CCHF virus vOTU protease inhibitors | shares compounds with CCHF vOTU inh-1 | Recombinant CCHFV vOTU, Pep-AMC fluorescence | inhibition, % at 11.5 µM | hit rate 17% among 1,900
* marks the source's active call; other numbers are inactive results. Unless noted, no stated cut-off is given here; in the data, active means inhibition above about 30%; inactive means the rest.

Screening CCOc1ccc2[nH]cc(C(=O)NCCCN3CCOCC3)c(=O)c2c1 returned BJeLR viability 3, CCHF vOTU inh-1 -7, 3CLpro inhibitor 4, VHR inh abs 39 and MazEF act 4.
CCOC(=O)N1CCN(C(=O)C[C@H]2C[C@@]3(C(=O)OC)C(=C[C@H](COCc4ccccc4)O[C@@H]3C)N(Cc3ccco3)C2=O)CC1 was read as CCHF vOTU inh-1 13.
Screening CC(NC(=O)C(C)N1c2cccc3cccc(c23)S1(=O)=O)c1ccccc1 (stereo not drawn) returned BJeLR viability -6, CCHF vOTU inh-1 32*, 3CLpro inhibitor 5, VHR inh abs -8, MazEF act 2 and CCHF vOTU inh-2 -18.
For O=C(Nc1ccn(Cc2c(F)c(F)cc(F)c2F)n1)c1ccc(COc2ccc(Cl)cc2Cl)o1 the results were BJeLR viability 2, CCHF vOTU inh-1 -7, 3CLpro inhibitor 1, VHR inh abs -13 and MazEF act -25.
O=C1C(=Cc2cn(-c3ccccc3)nc2-c2ccc(OCc3ccc(Cl)cc3)cc2)SC(=S)N1CCS(=O)(=O)O was read as CCHF vOTU inh-1 34* and CCHF vOTU inh-2 25.
For CCN(CC)CCCNC(=O)c1ccc2c(Cl)c3c(nc2c1)CCCC3 the results were BJeLR viability -8, CCHF vOTU inh-1 -4, 3CLpro inhibitor -4, VHR inh abs 14 and MazEF act 0.
CCOC(=O)C1(C)CCCCCN1C(=O)c1ccc(OC)c(C(F)(F)F)c1 (stereo not drawn) was read as CCHF vOTU inh-1 35* and CCHF vOTU inh-2 -9.
O=C(NCc1ccccc1)N1CCC(c2nc3ccc(Cl)cc3[nH]2)CC1 was read as CCHF vOTU inh-1 7.
`CS(=O)(=O)N[C@@H]1C[C@@H]2O[C@H](CO)CC[C@@H]2O[C@@H]1CCc1ccc(/C=C/c2ccccc2)cc1` gave CCHF vOTU inh-1 -2.
Screening O=C(COC(=O)c1ccc([N+](=O)[O-])s1)Nc1ncc(C(F)(F)F)cc1Cl returned BJeLR viability -4, CCHF vOTU inh-1 49*, 3CLpro inhibitor -2, VHR inh abs 18, MazEF act -26 and CCHF vOTU inh-2 64*.
`O=S(=O)(Nc1ccc(O)c2ccccc12)c1ccc(F)cc1` gave BJeLR viability -1, CCHF vOTU inh-1 81*, MazEF act 35 and CCHF vOTU inh-2 5.
CCc1nc2c(OCCC3CCCCC3)cccn2c1N(C)C(=O)COc1ccccc1 was read as CCHF vOTU inh-1 36* and CCHF vOTU inh-2 5.
`COc1ccc(/C=N/Nc2cc(C)nc3ccccc23)cc1` gave BJeLR viability 20, CCHF vOTU inh-1 9, 3CLpro inhibitor -12, VHR inh abs -28 and MazEF act -19.
For COc1cc(N(C)C)ccc1C=c1c2ccccc2n2c1cc(-c1ccccc1)[n+]2C the results were CCHF vOTU inh-1 34*, MazEF act -11 and CCHF vOTU inh-2 7.
For CC1CC(C)CN(S(=O)(=O)N2CCCC(C(=O)NCCCN3CCCCC3C)C2)C1 (stereo not drawn) the results were BJeLR viability -3, CCHF vOTU inh-1 10, 3CLpro inhibitor -5, VHR inh abs 2 and MazEF act 6.
`Cc1c(Cl)cccc1NS(=O)(=O)c1ccc2c(c1)C1C=CCC1C(c1ccc(C(=O)O)cc1)N2` (stereo not drawn) gave 3CLpro inhibitor 3, VHR inh abs 46 and MazEF act -6.
Screening Cc1ccccc1CN1CCCCC(NC(=O)c2ccc(F)c(F)c2)C1=O (stereo not drawn) returned CCHF vOTU inh-1 6.
Screening CCC(NC(=O)CN1CCN(c2cccc(OC)c2)CC1)c1ccccc1 (stereo not drawn) returned CCHF vOTU inh-1 1.
CC1(Cc2ccc(C(F)(F)F)o2)C(=O)Nc2ccc(-c3cccc(C(F)(F)F)c3)cc21 (stereo not drawn) was read as CCHF vOTU inh-1 36* and CCHF vOTU inh-2 -1.
`O=C(N/N=C/c1ccc([N+](=O)[O-])o1)C1CC1` gave BJeLR viability -3, CCHF vOTU inh-1 32*, 3CLpro inhibitor -3, VHR inh abs 5, MazEF act 3 and CCHF vOTU inh-2 -12.
Screening CC(=O)Nc1ccc(S(=O)(=O)/N=C2\C(=O)c3ccccc3C([O-])=C2n2cc[n+](-c3ccccn3)c2)cc1 returned BJeLR viability 10, CCHF vOTU inh-1 68*, 3CLpro inhibitor 2, VHR inh abs 9, MazEF act -12 and CCHF vOTU inh-2 58*.
Screening Cc1ccc(N/C=C2/Sc3ccccc3NC2=O)cc1 returned BJeLR viability 1, CCHF vOTU inh-1 31*, 3CLpro inhibitor 9, VHR inh abs 2, MazEF act 1 and CCHF vOTU inh-2 -9.
Screening Cc1cc(C)cc(OCC(=O)N2N=C(C(F)(F)F)CC2(O)C(C)(C)C)c1 (stereo not drawn) returned BJeLR viability -4, CCHF vOTU inh-1 30*, 3CLpro inhibitor 5, VHR inh abs -10, MazEF act 1 and CCHF vOTU inh-2 12.
Screening O=C(NC1CCCCC1)C(c1ccco1)N(C(=O)C(F)(F)F)C1CC1 (stereo not drawn) returned BJeLR viability 13, CCHF vOTU inh-1 -5, 3CLpro inhibitor 2, VHR inh abs 8 and MazEF act 2.
`O=C1N=C(N2CCOCC2)S/C1=C/c1cccs1` gave BJeLR viability 13, CCHF vOTU inh-1 1, 3CLpro inhibitor 3, VHR inh abs 9 and MazEF act 8.
Screening Cc1ccc(NC(=S)N(Cc2ccc(Br)cc2)Cc2ccc(C(=O)O)cc2)cc1C returned BJeLR viability 6, CCHF vOTU inh-1 31*, 3CLpro inhibitor 2, VHR inh abs 7, MazEF act 2 and CCHF vOTU inh-2 6.
Screening CCCCCCCCNC(=O)C1CSCCS(=O)(=O)N1Cc1ccccc1 (stereo not drawn) returned CCHF vOTU inh-1 11.
O=C(Nc1cc(C(F)(F)F)ccc1F)C1Cc2c(-c3ccccc3Oc3ccccc3)ccnc2O1 (stereo not drawn) was read as CCHF vOTU inh-1 36* and CCHF vOTU inh-2 -2.
For COc1ccc(NC(=O)[C@@H]2CCCN2C(=O)[C@@H]2Cc3ccccc3CN2C(=O)OC(C)(C)C)cc1 the results were BJeLR viability 6, CCHF vOTU inh-1 35*, 3CLpro inhibitor -1, VHR inh abs 4, MazEF act 4 and CCHF vOTU inh-2 -6.
`COCCOc1ccc(C(F)(F)F)cc1NC(=O)CN1C(=O)NC(C)(c2ccc3c(c2)OCO3)C1=O` (stereo not drawn) gave BJeLR viability 1, CCHF vOTU inh-1 31*, MazEF act -4 and CCHF vOTU inh-2 -20.
`O=[N+]([O-])c1cccc(OC[C@@H](O)CN2CCC(C(O)(c3ccccc3)c3ccccc3)CC2)c1` gave CCHF vOTU inh-1 -5.
For CCOC(=O)C1CCCN(C(=O)c2cccc(S(=O)(=O)N(C)c3ccc(OC)cc3)c2)C1 (stereo not drawn) the results were CCHF vOTU inh-1 5 and MazEF act -5.
Cc1ccc(-n2c(-c3ccncc3)n[nH]c2=S)cc1 was read as BJeLR viability 2, CCHF vOTU inh-1 5, 3CLpro inhibitor -4, VHR inh abs 29 and MazEF act 2.
